# Test results as given in PubChem BioAssay AID588405 (Sanford-Burnham Center for Chemical Genomics, 2011).
# The whole screen tested about 360,000 compounds, of which about 6,200 (1.7%) were called active.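 Rule for the calls: active = inhibition of at least 50% at 20 µM; inactive = the rest.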 This excerpt belongs to a sample that is enriched for actives.
# Test: Peg3 promoter-driven luciferase inhibitors, primary screen, cell-based, HeLa, luciferase luminescence (AID 588405)
# Conditions: HeLa PEG-Prom luciferase reporter, overnight, at 20 µM, hits give high values
row,SMILES,inhibition
1,Nc1nc(CSc2nnnn2-c2ccccc2)nc(Nc2ccccc2)n1,6.46% (inactive)
2,Cn1c(NCc2cccnc2)nc2cc(-c3ccc(F)cc3)sc2c1=O,-200% (inactive)
3,Oc1cccc2cc(-c3ccncc3)cnc12,-97.7% (inactive)
4,CCC(C)Cn1c(O)cc2nn(-c3nc4ccccc4s3)c(=O)c-2c1C (stereo not drawn),96.7% (active)
5,COc1ccc(NC(=O)/C(Cl)=C(/Cl)S(=O)Cc2ccc(C)cc2)cn1 (stereo not drawn),109% (active)
6,Cc1ccc(-c2ccc(=O)n(CC(=O)NCCCN3CCCCC3)n2)cc1,5% (inactive)
7,CCOC(=O)C1=C(CC)OC(N)=C(C#N)C1c1ccc(F)cc1F (stereo not drawn),8.52% (inactive)
8,C#Cc1cc(N2CCN(C(=O)c3ccoc3)CC2)n2nc(-c3cccc(Cl)c3)cc2n1,79.3% (active)
9,COc1ccc(OC)c(S(=O)(=O)N2CCCC(C(=O)NCCc3ccccc3)C2)c1 (stereo not drawn),5.79% (inactive)
10,CCOc1cc(-c2conc2N)cc(OCC)c1OCC,10.1% (inactive)
11,CC(=O)Nc1cncc(-c2ccccc2CO)n1,7.63% (inactive)
12,CC(C)Oc1c(Br)cc(Br)cc1/C=N/NC(N)=S,48.7% (inactive)
13,O=C(CC1Oc2ccccc2NC1=O)NCCCN1CCN(Cc2ccccc2)CC1 (stereo not drawn),1.93% (inactive)
14,O=C(COc1ccc2ccccc2c1)N1CCN(C(=O)c2cccs2)CC1,3.04% (inactive)
15,CC(C)Oc1cc(F)ccc1-c1cc(C(=O)Nc2cccc(Cl)c2)[nH]n1,-14.2% (inactive)
16,O=C(O)C1=CCCN(CCON=C(c2ccccc2)c2ccccc2)C1,-3.93% (inactive)
17,CCOC(=O)C1=CCC2C(=O)N(Cc3ccccc3)C(=O)C12 (stereo not drawn),-14.8% (inactive)
18,CCOc1cc(N2CCOCC2)c(OCC)cc1NC(=O)COc1cccc2cccnc12,109% (active)
19,O=C(NCCO)c1cccc(-c2cccc3nccn23)c1,-16.2% (inactive)
20,Cc1ccc(SCC(=O)N2CCN(c3ccc(F)cc3)CC2)cc1,8.76% (inactive)
21,Cc1ccc(NC(=O)O/N=C/c2cccc([N+](=O)[O-])c2)cc1,-85.8% (inactive)
22,CC(C)NC(=O)C1(C)CCCCCN1C(=O)c1ccc(-c2ccccc2)cc1 (stereo not drawn),-0.82% (inactive)

row,SMILES,inhibition
1,CC1(C(=O)NS(=O)(=O)Cc2cccc(Cl)c2)CCN1C(=O)Cc1ccc(Cl)cc1Cl (stereo not drawn),-1.37% (inactive)
2,COCCCN(C(=O)CSCc1ccc(C)cc1)c1c(N)n(Cc2ccccc2)c(=O)[nH]c1=O,-0.45% (inactive)
3,COc1ccc(S(=O)(=O)N2CCCCCC2)cc1C(=O)N(C)Cc1cccc(OC)c1OC,5.19% (inactive)
4,Cc1ccsc1C(=O)OCC(=O)Nc1cccc(F)c1,-227% (inactive)
5,CCOC(=O)C1=C(C)N(C[C@@H]2CC[C@@H](Cc3ccc(-c4ccccc4)cc3)O2)C(=O)NC1c1ccc([N+](=O)[O-])cc1 (stereo partly drawn),15.2% (inactive)
6,CC1CC(=S)Nc2ccccc2N1Cc1ccccc1 (stereo not drawn),55.4% (active)
7,C[N+]1(CCNC(=O)/C=N/O)CCCCC1,17% (inactive)
8,COc1ccc(C(C)(NC(C)=O)c2nc(-c3ccc(S(C)(=O)=O)cc3)cs2)cc1 (stereo not drawn),7.41% (inactive)
9,CC1(C(=O)Nc2cccc3cccnc23)CCN1C(=O)CCC1CCCC1 (stereo not drawn),10.3% (inactive)
10,CN(C)CC(O)COc1ccc(C(C)(C)c2ccc(OCC(O)CN(C)C)cc2)cc1 (stereo not drawn),77.5% (active)
11,CC1(C(=O)NS(=O)(=O)c2cccc(F)c2)CCN1C(=O)Cc1cc(F)ccc1F (stereo not drawn),7.15% (inactive)
12,COCc1cccc(-c2csc(C(O)c3ccc(F)cc3)n2)c1 (stereo not drawn),-120% (inactive)
13,CNC(=O)c1ccsc1NC(=O)c1ccc(S(=O)(=O)N2CCc3ccccc32)cc1,50.7% (active)
14,Cc1ccc(Cc2c(-c3ccco3)nc3ccc(Cl)cn23)cc1,2.16% (inactive)
15,CC(=O)Nc1ccc(C=Cc2ccc([N+](=O)[O-])cc2)cc1,-310% (inactive)
16,COc1ccc(Br)c(Cn2c(C)c(C(=O)NCc3cccs3)sc2=O)c1,7.67% (inactive)
17,Cc1ccc(Cc2cnc(NC(=O)/C(C#N)=C/c3ccc(-c4cccc([N+](=O)[O-])c4)o3)s2)cc1,71.1% (active)
18,O=C(Cc1ccc(-n2c(=O)[nH]c3ccccc3c2=O)cc1)N1CCN(c2cccc(Cl)c2)CC1,9.68% (inactive)
19,COc1ccc(CN2CCC(C)(Oc3cccc(F)c3)C2)c2ccccc12 (stereo not drawn),-19.4% (inactive)
20,CCn1c(=O)c(=O)[nH]c2c(=O)oc3ccc(S(=O)(=O)Nc4ccc(OC)cc4)cc3c21,-5.21% (inactive)
21,O=C(c1ccc(F)cc1)c1c[nH]c(C(=O)NCc2cccnc2)c1,18% (inactive)
22,Cc1c(C(=O)NCc2ccc(C#N)cc2)sc(=O)n1Cc1ccc(C(=O)N(C)C)cc1,7.87% (inactive)

row,SMILES,inhibition
1,O=C(NC(c1ccc(-c2ccccc2)cc1)c1cnccn1)C1CCN(CCOc2ccc(Cl)cc2Cl)CC1 (stereo not drawn),37.4% (inactive)
2,O=C(Nc1cccc(-c2cccc(Cl)c2)c1)C1CCN(C2CCC2)CC1,53.2% (active)
3,C=CC(=O)Nc1ccc(Nc2ccnc(Nc3ccc(N4CCN(C)CC4)cc3)n2)cc1,20.3% (inactive)
4,Cc1nc2c(OCc3ccc(Cl)cc3Cl)cccn2c1N(C)CC1CC1,27.9% (inactive)
5,Cn1c(Nc2ccc(F)cc2)nc2cc(-c3ccsc3)sc2c1=O,-53.6% (inactive)
6,O=C(/C=C/c1ccc(Cl)cc1)Nc1ccc(Br)cn1,-33.7% (inactive)
7,CCOc1cc(NS(=O)(=O)c2ccc(OC)cc2)c(OCC)cc1NC(C)=O,11.6% (inactive)
8,Cc1ccsc1C(=O)OCC(=O)c1cc(C)n(CC2CCCO2)c1C (stereo not drawn),55.9% (active)
9,CCCc1ccc(C(=O)COC(=O)CN2C(=O)NC3(CCCCC3C)C2=O)cc1 (stereo not drawn),-7.49% (inactive)
10,COc1ccc(-c2cc(C(=O)N(C)Cc3ccc(OC)c(OC)c3OC)c3ccccc3n2)cc1OC,50.1% (active)
11,CC(C)COC(=O)C1C2C=CC3(CN(C(C)c4ccc(Br)cc4)C(=O)C13)O2 (stereo not drawn),6.1% (inactive)
12,CCCc1ccc(C(O)c2ncc(-c3cccc(OC)c3)[nH]2)cc1 (stereo not drawn),-5.53% (inactive)
13,Cc1c(C(=O)NCC2CC2)sc(=O)n1Cc1cccc(F)c1,-1.67% (inactive)
14,CC(C)Cn1c(N)c(C(=O)COC(=O)C2CCCN2C(=O)c2cccs2)c(=O)n(C)c1=O (stereo not drawn),8.57% (inactive)
15,CN(Cc1ccccc1)CC(O)COc1ccc(CNCc2cc3ccccc3s2)cc1 (stereo not drawn),50.3% (active)
16,CCN(CC)CCC(c1ccc2c(c1)OCO2)c1c(OC)cc(OC)c2c(-c3ccccc3)cc(=O)oc12 (stereo not drawn),56.4% (active)
17,COc1ccc([N+](=O)[O-])cc1NCC(=O)c1ccc(C)cc1,-17.2% (inactive)
18,Cc1cccc(C)c1-n1nnnc1C(CCc1ccccc1)N1CCN(C/C=C/c2ccccc2)CC1 (stereo not drawn),4.21% (inactive)
19,CC1(C(=O)NS(=O)(=O)c2ccccc2)CCN1C(=O)C1CCCCC1 (stereo not drawn),-0.02% (inactive)
20,CN1C(=O)c2ccccc2C(C(=O)NCCCN2CCCC2)C1c1c[nH]c2ccccc12 (stereo not drawn),-1.25% (inactive)
21,O=C(c1cc(C2CCCCN2S(=O)(=O)c2ccccc2)on1)N1CCOCC1 (stereo not drawn),1.6% (inactive)
22,FC(F)(F)c1ccccc1Cc1c(-c2ccccc2)nc2c3ccccc3ccn12,-34.1% (inactive)

row,SMILES,inhibition
1,CCOC(=O)N1CCN(C(=O)c2nn(-c3ccc(C)cc3)c(=O)c3c2c2ccccc2n3C)CC1,58.2% (active)
2,CCOc1ccc(-c2nc(N)ncc2-c2ccccc2OC)c(O)c1,1.53% (inactive)
3,CC(C)(C)c1ccc(C(=O)NCC(=O)OCN2C(=O)c3ccccc3C2=O)cc1,-11.7% (inactive)
4,O=C(O)CC1S/C(=N\N=C/c2ccccc2O)N(c2ccc(O)cc2)C1=O (stereo not drawn),-0.29% (inactive)
5,CCOCCC(=O)Nc1ccc2c(c1)c(=O)n(C)n2-c1ccc2ccccc2c1,-14.8% (inactive)
6,O=C1CC(c2cccc(Br)c2)C2=C(CCCC2=O)N1 (stereo not drawn),-11.1% (inactive)
7,Cc1nc2ccccc2c2oc(C(=O)NCCCN3CCC(C)CC3)cc12,-9.23% (inactive)
8,Cc1nnsc1S(=O)(=O)Cc1ccccc1Cl,14.5% (inactive)
9,Cc1ccc(S(=O)(=O)CCC(=O)OCC(=O)N(C)Cc2ccccc2)cc1,-2.43% (inactive)
10,Cc1ccc(C)c(N2CCN(C(=O)CCCCCn3c(=S)[nH]c4ccc(N5CCOCC5)cc4c3=O)CC2)c1,92.5% (active)
11,CN(Cc1ccccc1)C(=O)c1cccc(C(=O)N(C)Cc2ccccc2)c1,8.74% (inactive)
12,Cc1ccc(-c2nnc(-n3nnc4ccccc43)c3ccccc23)cc1,6.18% (inactive)
13,CS(=O)(=O)c1cccc(-c2ccc3nncn3c2)c1,-2.9% (inactive)
14,COc1ccc(/C(C)=N/NC(=O)CCC(=O)Nc2ccc(Cl)cc2Cl)c(OC)c1,-11.2% (inactive)
15,Cc1cccc(CS(=O)(=O)c2ncc(Cl)c(C(=O)Nc3ccc(F)cc3)n2)c1,108% (active)
16,CC1(C(=O)NS(=O)(=O)c2ccccc2)CCN1C(=O)C/C=C/c1ccccc1 (stereo not drawn),-9.64% (inactive)
17,CC(C)(C)OC(=O)C[C@@H]1C/C=C\C[C@@H](CC(=O)N[C@H](CO)Cc2ccccc2)C(=O)NC[C@@H](c2ccccc2)OC1=O,-6.65% (inactive)
18,Clc1ccc2nc(-c3ccccc3)nc(C(Cl)Cl)c2c1,107% (active)
19,Cc1ccccc1OCCC(=O)OCC(=O)NC(C)c1ccccc1 (stereo not drawn),-0.76% (inactive)
20,O=C(NC1CC1)C1=C[C@H](c2c[nH]c3ccccc23)C[C@H](OCc2ccc(CO)cc2)O1,-8.53% (inactive)
21,Cc1cc(O)ccc1-c1cc(C(=O)NCc2cc(C(F)(F)F)cc(C(F)(F)F)c2)[nH]n1,5.2% (inactive)
22,CS(=O)(=O)N1CCCCC1c1cc(C(=O)NCc2ccccc2)no1 (stereo not drawn),-14.8% (inactive)
